Reference: PubChem BioAssay AID651955 (The Scripps Research Institute Molecular Screening Center, 2012)
Among all 2,400 compounds or so, about 40 (2%) were called active. These entries were drawn from the full list. Values without a mark were called inactive. No stated cut-off is given here; in the data, active means activation above about 37%; inactive means the rest.

Each molecule was assayed against Trace amine-associated receptor 1 (Homo sapiens) (UniProt Q96RJ0) (assay: TAAR1 activation by candidate antagonists – cell-based, fluorescence, counter-screen for TAAR1 antagonist project (AID 651955;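 further: CHO cells stably expressing TAAR1 with calcium dye readout; 0% = DMSO vehicle and 100% = full agonist response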)). Details: hTAAR1 cell line, agonist mode, at 3 µM, stronger effect = higher value.
Chain of Trace amine-associated receptor 1 (Homo sapiens) (Q96RJ0 whole entry, looked up): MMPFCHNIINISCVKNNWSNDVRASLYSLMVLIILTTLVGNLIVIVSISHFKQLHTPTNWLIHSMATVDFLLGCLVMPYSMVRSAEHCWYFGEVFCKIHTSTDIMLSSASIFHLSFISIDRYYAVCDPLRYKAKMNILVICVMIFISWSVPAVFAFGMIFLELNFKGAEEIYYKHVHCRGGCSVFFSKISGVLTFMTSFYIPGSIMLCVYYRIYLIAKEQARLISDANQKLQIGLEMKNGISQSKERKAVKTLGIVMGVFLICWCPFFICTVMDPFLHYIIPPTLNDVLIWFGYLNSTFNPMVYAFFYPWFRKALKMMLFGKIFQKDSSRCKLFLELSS

SMILES | activation
CSCCC(NC(=O)COc1ccccc1)C(=O)OCC(=O)c1cc2ccccc2o1 (configuration not stated) | 3.28%
CCN=C1SC(CC(=O)Nc2ccc(C)cc2)C(=O)N1CC (configuration not stated) | 12.6%
O=C(N/N=C/c1ccc(OC(=O)c2ccccc2Cl)cc1)c1ccc(O)cc1 | 13.1%
COc1ccc(OC)c2[nH]c(=O)c(CCNC(=O)C(=O)c3c[nH]c4ccccc34)cc12 | 10.8%
CCOc1cc(/C=N/NC(=O)c2cc(-c3ccccc3)nc3ccccc23)ccc1O | 15.8%
Cc1ccccc1NC(=O)Cc1nc(COC(=O)C(C)(C)Oc2ccc(Cl)cc2)cs1 | 10.5%
C[C@H](NC(=O)c1nc[nH]c1C(=O)NCC(=O)OC(C)(C)C)C(=O)OCc1ccccc1 | 11.1%
CCNS(=O)(=O)c1ccc(CCC(=O)N2CCN(c3cc(Cl)ccc3C)CC2)cc1 | 17.4%
Nc1nonc1-n1nnc(C(=O)N/N=C/c2c[nH]c3ccccc23)c1-c1ccccc1 | 2.36%
COc1ccc(C(=O)Nc2cccc(NC(=O)c3ccc(OC)cc3OC)n2)c(OC)c1 | 6.39%
COC(=O)Cc1nnn2c1[C@H](C)[C@H](c1ccccc1[N+](=O)[O-])OCC2 | 1.8%
O=C(NCCN1C(=O)S/C(=C\c2cccnc2)C1=O)c1ccc(S(=O)(=O)N2CCCC2)cc1 | 6.63%
Cc1onc(-c2c(F)cccc2Cl)c1C(=O)Nc1cccc(S(=O)(=O)N2CCCCC2)c1 | 7.98%
CCc1ccc2c(c1)NC(=O)C2(C)Cc1ccc(OC(F)(F)F)cc1 (configuration not stated) | 25.6%
O=C(COC(=O)c1c2c(nc3ccccc13)CCCC2)c1ccc(Br)s1 | 0.2%
COC(=O)Cc1nnn2c1[C@H](C)[C@H](c1ccccc1Br)OCC2 | 7.69%
Cn1c(C(=O)NCCc2ccsc2)cc2c(=O)n(C)c3ccccc3c21 | 4.37%
COc1ccc(-c2cc(C(=O)N(C)Cc3ccc(OC)c(OC)c3OC)c3ccccc3n2)cc1OC | 8.62%
O=C(NCC1CCCO1)c1cc2c([nH]c3ccccc32)c(-c2ccc(F)cc2)n1 (configuration not stated) | 3.66%
CSCCC(NC(=O)COc1ccccc1)C(=O)OCCOc1ccc(Br)cc1 (configuration not stated) | 4.8%
O=C(CCc1ccccc1)Nc1cccc(-c2nnc(-c3ccco3)o2)c1 | 7.95%
COc1ccc(S(=O)(=O)N(CC(=O)NCc2ccco2)c2ccc(F)cc2)cc1 | 7.31%
CCOc1ccc(N2CC(C(=O)N/N=C/c3sccc3C)CC2=O)cc1 (configuration not stated) | 3.12%
Cc1cc(C(C)(C)C)oc1C(=O)N(CC(=O)NC1CCCC1)Cc1ccc(Cl)cc1 | 34.2%
CC(=O)OCCN(CCCn1c(-c2ccncc2)nc2ccccc21)c1nc(-c2ccc(C)cc2)cs1 | 2.91%
COc1ccc(-c2cc(C(=O)N(C)Cc3ccccc3)c3ccccc3n2)cc1 | 1.41%

SMILES | activation
CC(C)Oc1cc(F)ccc1-c1cc(C(=O)Nc2ccc(F)cc2)[nH]n1 | 2.53%
COc1ccc(/C=C/C(=O)Nc2ccc(C34CC5CC(CC(O)(C5)C3)C4)cc2)cc1OC | 11.1%
COc1ccc(NC(=O)c2cc(-c3ccc(C)o3)nc3ccccc23)cc1 | 6.61%
Clc1ccc(Nc2ncnc3c2nnn3Cc2ccccc2)cc1 | 6.12%
C=CCn1c(SCc2cccc(F)c2)nc2cc(C(=O)N3CCC(C(N)=O)CC3)ccc2c1=O | 9%
O=C(Nc1ccccc1-c1nnn(CC(=O)N2CCN(c3ccccc3)CC2)n1)c1cccs1 | 6.9%
COc1ccc(-c2cc(C(=O)Nc3ccccc3O)c3ccccc3n2)cc1 | 16.7%
O=C(OCC(=O)N(CCc1ccccc1)Cc1ccccc1)c1ccccc1[N+](=O)[O-] | 7.56%
CC(C)N(Cc1ccccc1)C(=O)COC(=O)c1ccccc1SCC(=O)N1CCCC1 | 10.5%
O=S1(=O)c2c(cccc2N2CCCCC2)O[C@H](COCc2ccccc2)CN1C1CC1 | 0.58%
Oc1ccccc1N1CCN(c2ncnc3sc(-c4ccccc4)cc23)CC1 | 2.9%
Fc1ccc(/C=N/Nc2nc(-c3cccnc3)nc3ccccc23)cc1 | 3.24%
CC(=O)n1cc([C@H]2C=C(C(=O)N3CCOCC3)O[C@@H](OCc3ccc(CO)cc3)C2)c2ccccc21 | 9.37%
Cc1cc(Br)ccc1NC(=O)c1cnc(N2CCN(c3ccccn3)CC2)c2ccccc12 | 5.88%
COc1ccc(C(=O)Nc2ccccc2C(=O)N/N=C/c2ccc(O)c(OC)c2)cc1 | 8.37%
Cc1ccc(C)c(N2CCN(C(=O)CCCCCn3c(=S)[nH]c4ccc(N5CCOCC5)cc4c3=O)CC2)c1 | 6.46%
C[C@H](O)[C@@H]1C(=O)N2CCc3c([nH]c4c(-c5ccc6c(c5)OCO6)cccc34)[C@@H]2C[C@@H]1N(C)C(=O)c1ccco1 | 7.7%
CN(c1ccccc1)S(=O)(=O)c1cc(C(=O)Nc2nc3ccccc3[nH]2)ccc1Cl | 4.12%
CCOC(=O)C1=C(NC(=S)NC(=O)c2ccccc2)c2ccccc2CC1(C)C | 31.1%
Cc1cccc(NC(=O)c2ccc(COc3ccccc3[N+](=O)[O-])o2)n1 | 1.12%
C[C@@H]1CN([C@@H](C)CO)S(=O)(=O)c2ccc(C#Cc3cccc(F)c3)cc2O[C@H]1CN(C)S(=O)(=O)c1cn(C)cn1 | 9.74%
COc1ccc(Cl)cc1NC(=O)CCS(=O)(=O)c1cc2c(cc1C)NC(=O)CO2 | 7.53%
CSc1nc(-c2ccccc2)nc(C(Cl)Cl)n1 | 2.73%
CNC(=O)c1ccsc1NC(=O)c1ccc(S(=O)(=O)N2CCc3ccccc32)cc1 | 6.5%
Cc1nn(-c2ccccc2)c(C)c1NC(=O)COC(=O)c1cc(Cl)ccc1O | 10.5%
COc1ccc(S(=O)(=O)N2CCCC(C(=O)Nc3ccc(NC(=O)c4ccccn4)cc3)C2)cc1 (configuration not stated) | 11%
